Laboratory results published in the supplement of paper PMC10849652.
The full data set covers some 7,900 targets. This sample favours those with a hit. About 0.6% of all pairs of compound and target were hits.

compound: c1cc(OCCN2CCCCC2)cc(-c2n[nH]c3ccc(-c4nnc[nH]4)cc23)c1; assay: log2 fold change, soluble protein after heating vs DMSO (PISA); higher = thermal stabilisation; K562 cells, 10 uM, 30 min; active = over 0.2 and 3.5 SD of the protein, either way, in both replicates (recomputed)
How it was run: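 For each measurement, 10 μM compound was applied for 30 min to K562 cells at 2×10^6 cells/mL. Aliquots were heated for 3 min across 48°C-58°C, pooled, and extracted in PBS with 0.5% NP-40 at 4°C; the supernatant after 21,000xg for 90 min was soluble protein. This was quantified by TMTpro 16plex LC-MS/MS with channel sums equalised, and thermal stability was reported relative to control samples from duplicates, on a log2 fold-change scale.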

Chain of UniProt Q68DH5 (Q68DH5 whole entry, looked up): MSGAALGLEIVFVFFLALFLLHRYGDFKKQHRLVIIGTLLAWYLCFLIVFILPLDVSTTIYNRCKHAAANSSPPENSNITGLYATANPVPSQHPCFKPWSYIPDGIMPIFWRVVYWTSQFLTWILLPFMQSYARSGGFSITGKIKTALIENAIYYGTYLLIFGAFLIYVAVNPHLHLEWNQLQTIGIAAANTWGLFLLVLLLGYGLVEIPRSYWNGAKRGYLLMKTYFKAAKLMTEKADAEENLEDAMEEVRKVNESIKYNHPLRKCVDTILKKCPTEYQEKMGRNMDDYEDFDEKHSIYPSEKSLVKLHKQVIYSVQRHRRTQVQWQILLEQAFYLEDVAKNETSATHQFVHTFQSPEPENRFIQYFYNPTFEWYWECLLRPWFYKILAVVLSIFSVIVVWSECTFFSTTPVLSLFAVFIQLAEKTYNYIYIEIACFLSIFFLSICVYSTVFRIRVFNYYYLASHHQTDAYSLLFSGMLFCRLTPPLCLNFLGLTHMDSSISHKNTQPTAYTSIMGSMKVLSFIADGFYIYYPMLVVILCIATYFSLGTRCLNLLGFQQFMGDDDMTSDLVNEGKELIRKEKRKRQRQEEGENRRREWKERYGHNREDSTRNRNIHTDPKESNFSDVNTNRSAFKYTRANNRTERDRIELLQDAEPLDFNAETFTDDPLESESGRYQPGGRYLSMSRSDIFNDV
Chain of UniProt O14880 (O14880 whole entry, looked up): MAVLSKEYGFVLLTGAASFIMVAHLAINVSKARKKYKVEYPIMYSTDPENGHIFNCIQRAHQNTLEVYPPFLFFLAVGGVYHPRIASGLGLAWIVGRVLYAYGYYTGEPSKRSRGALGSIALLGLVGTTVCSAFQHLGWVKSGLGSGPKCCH
Chain of UniProt O94822 (O94822 whole entry, looked up): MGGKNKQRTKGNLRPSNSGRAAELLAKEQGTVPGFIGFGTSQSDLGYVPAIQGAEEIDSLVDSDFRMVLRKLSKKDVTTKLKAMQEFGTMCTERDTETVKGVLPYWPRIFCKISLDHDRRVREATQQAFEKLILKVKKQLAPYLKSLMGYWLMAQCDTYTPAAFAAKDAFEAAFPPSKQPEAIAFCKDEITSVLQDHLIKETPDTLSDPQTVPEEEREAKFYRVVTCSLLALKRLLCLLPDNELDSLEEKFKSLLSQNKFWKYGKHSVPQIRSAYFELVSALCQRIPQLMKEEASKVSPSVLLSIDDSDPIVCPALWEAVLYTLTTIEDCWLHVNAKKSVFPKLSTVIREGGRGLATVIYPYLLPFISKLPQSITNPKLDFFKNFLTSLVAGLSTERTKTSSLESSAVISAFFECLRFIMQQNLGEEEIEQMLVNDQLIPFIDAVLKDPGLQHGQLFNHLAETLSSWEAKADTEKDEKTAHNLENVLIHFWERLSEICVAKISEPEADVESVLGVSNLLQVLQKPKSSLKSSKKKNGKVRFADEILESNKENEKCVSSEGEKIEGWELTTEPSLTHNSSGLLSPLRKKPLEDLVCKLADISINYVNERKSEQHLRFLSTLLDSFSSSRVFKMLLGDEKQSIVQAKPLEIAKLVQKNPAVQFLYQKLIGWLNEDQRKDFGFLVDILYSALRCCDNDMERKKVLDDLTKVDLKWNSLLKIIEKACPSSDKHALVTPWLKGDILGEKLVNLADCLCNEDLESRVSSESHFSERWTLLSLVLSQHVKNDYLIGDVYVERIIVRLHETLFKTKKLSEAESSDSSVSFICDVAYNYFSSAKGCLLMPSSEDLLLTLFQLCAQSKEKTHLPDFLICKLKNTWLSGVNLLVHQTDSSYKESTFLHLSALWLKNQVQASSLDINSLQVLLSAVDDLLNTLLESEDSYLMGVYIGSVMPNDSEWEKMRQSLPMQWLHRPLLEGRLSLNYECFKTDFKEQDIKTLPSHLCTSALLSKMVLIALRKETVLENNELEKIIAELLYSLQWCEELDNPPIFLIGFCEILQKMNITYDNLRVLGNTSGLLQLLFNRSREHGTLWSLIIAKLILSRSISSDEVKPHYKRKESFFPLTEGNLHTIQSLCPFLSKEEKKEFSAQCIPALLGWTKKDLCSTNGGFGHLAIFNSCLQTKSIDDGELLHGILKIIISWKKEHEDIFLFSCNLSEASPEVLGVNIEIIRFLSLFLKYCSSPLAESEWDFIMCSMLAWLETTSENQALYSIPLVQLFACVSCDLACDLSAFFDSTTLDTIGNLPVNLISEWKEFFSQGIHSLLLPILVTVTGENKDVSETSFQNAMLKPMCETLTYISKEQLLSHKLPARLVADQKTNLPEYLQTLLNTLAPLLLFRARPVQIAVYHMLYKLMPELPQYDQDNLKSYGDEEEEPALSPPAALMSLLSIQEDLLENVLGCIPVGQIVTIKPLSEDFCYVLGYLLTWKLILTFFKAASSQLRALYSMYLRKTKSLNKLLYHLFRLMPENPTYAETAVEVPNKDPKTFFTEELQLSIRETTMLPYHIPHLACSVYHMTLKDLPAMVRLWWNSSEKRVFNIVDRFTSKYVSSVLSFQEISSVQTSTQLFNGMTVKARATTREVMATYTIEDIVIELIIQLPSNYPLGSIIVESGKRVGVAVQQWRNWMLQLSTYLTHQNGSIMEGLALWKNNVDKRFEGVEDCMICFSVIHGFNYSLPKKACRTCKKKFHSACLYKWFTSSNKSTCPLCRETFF
Chain of UniProt Q6P1A2 (Q6P1A2 whole entry, looked up): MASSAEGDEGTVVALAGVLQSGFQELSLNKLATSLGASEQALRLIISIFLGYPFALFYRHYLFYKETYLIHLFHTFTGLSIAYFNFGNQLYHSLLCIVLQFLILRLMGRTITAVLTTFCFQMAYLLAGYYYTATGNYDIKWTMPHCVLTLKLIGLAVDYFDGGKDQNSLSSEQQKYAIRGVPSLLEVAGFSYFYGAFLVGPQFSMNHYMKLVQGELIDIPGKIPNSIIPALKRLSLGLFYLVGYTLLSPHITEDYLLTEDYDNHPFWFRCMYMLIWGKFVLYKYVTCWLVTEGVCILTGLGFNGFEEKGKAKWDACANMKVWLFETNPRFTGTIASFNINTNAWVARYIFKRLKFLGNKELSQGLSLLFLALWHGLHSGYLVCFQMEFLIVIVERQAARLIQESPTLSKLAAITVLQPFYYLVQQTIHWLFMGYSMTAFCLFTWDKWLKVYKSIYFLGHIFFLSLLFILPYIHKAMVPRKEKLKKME
Chain of UniProt Q14145 (Q14145 whole entry, looked up): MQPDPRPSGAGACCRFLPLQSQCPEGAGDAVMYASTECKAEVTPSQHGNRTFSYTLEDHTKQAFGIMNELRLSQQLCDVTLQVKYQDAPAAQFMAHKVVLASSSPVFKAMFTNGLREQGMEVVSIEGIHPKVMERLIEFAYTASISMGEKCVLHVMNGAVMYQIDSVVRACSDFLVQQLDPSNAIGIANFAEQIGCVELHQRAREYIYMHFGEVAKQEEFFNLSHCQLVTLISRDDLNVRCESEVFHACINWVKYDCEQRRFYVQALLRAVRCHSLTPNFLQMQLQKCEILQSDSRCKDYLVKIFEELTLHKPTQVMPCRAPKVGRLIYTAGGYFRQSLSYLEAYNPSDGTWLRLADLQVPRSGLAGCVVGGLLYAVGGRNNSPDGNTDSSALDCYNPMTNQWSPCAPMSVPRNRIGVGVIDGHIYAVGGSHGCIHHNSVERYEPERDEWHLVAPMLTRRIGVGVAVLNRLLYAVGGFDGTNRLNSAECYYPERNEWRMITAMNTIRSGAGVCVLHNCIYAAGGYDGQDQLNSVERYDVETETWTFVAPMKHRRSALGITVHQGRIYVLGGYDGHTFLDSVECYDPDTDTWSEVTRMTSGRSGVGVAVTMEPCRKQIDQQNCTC
Chain of UniProt P45983 (P45983 whole entry, looked up): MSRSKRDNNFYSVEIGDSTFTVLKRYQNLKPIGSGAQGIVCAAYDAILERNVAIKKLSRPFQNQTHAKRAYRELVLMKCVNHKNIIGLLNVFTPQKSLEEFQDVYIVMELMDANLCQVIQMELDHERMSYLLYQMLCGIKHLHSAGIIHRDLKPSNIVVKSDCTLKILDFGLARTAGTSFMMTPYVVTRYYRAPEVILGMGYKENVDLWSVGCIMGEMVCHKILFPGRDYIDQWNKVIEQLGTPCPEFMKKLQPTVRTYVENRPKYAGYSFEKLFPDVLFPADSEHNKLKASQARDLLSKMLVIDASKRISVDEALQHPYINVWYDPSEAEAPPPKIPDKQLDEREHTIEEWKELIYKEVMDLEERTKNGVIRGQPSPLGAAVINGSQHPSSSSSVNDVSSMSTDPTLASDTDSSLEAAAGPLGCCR

log2 fold change, inactive:
KEAP1 (UniProt Q14145) -0.055, MAGI1 (UniProt Q96QZ7) -0.081, MGST3 (UniProt O14880) -0.056, MICU1 isoform 3 (UniProt Q9BPX6) -0.085, MAP4 (UniProt E7EVA0) -0.075, LNPK (UniProt Q9C0E8) -0.006, KIF1B isoform 4 (UniProt O60333) -0.062, LIAS (UniProt O43766) -0.022, MAPK8 isoform 3 (UniProt P45983) 0.362, MFGE8 (UniProt Q08431) -0.029, KHDC4 (UniProt Q7Z7F0) -0.052, LUC7L3 (UniProt O95232) -0.086, LTN1 isoform 3 (UniProt O94822) -0.045, LPCAT3 (UniProt Q6P1A2) 0.072, LMBRD2 (UniProt Q68DH5) -0.005, KPNA6 (UniProt O60684) -0.159
